Compound activity deposited in PubChem by National Center for Advancing Translational Sciences (NCATS).
Pf Dd2 inh: Plasmodium falciparum Dd2 growth inhibition. P. falciparum Dd2 growth, SYBR Green, 72 h. Potency, µM (doses to about 28.9 µM), most hits filed as inhibitors. 4.3% of 120,000 active; active = well fitted inhibition curve with a large enough effect; note: nearly all actives have a fitted effect of over 65% in size
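Readout: SYBR Green fluorescence, 485 nm excitation, 535 nm emission, after ~16 h lysis at 37C. Before that, Dd2-infected red cells (2.5% hematocrit) grew 72 h with compound, 29 uM top final concentration.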
A number is an active result; – = inactive. This is one part of a sample in which hits are shown more often than they occur.

SMILES | Pf Dd2 inh
CCOc1ccc(N2CC(c3nc4ccccc4n3CCCCOc3ccc(OC)cc3)CC2=O)cc1 (configuration not stated) | 13µM
O=C(c1ccccc1Cl)N1CCC2(CC1)CCN(Cc1cccs1)c1ccccc1O2 | 10µM
COc1cccc(-c2nn(C)c3sc(C(=O)NCc4ccc(C)cc4)cc23)c1 | –
CCOc1ccc(N(CC)S(=O)(=O)N2CCCC(C(=O)Nc3cc(Cl)ccc3OC)C2)cc1 (configuration not stated) | 10µM
Cc1ccc(C2(O)CCN(C(=O)[C@@H](N)Cc3cnc[nH]3)CC2)nc1 | –
CCCNC(=O)N1CCC2(CCC2NC(=O)COC)CC1 (configuration not stated) | –
O=C(c1ccco1)N1CCCC(c2nc(CCOCC3CCOCC3)no2)C1 (configuration not stated) | –
COc1cc(CNCCSc2nnnn2C)ccc1OCc1ccc(F)cc1 | –
COC(=O)[C@H](NC(=O)[C@@H]1C[C@H](NC(=O)Nc2ccc(F)cc2F)CN1C(=O)c1cccn1C)C(C)C | –
O=C(O)CCC(=O)N1CC[C@H](c2nnc(-c3cccnc3)o2)C1 | –
Cc1ccc(F)cc1S(=O)(=O)N1C[C@@H](F)C[C@H]1C(=O)N1CCc2ccccc2C1 | –
COc1ccccc1NC(=O)CN1C(=O)CSc2ccc(S(=O)(=O)N3CCCC3)cc21 | –
COCc1cc(=O)n(CC(=O)Nc2ccc(C)cc2C)c(N2CCOCC2)n1 | –
CCCCc1c(C)nc2c(-c3ccc(Cl)cc3)c(C)[nH]n2c1=O | –
COc1ccc(S(=O)(=O)N2CCC(c3nnc(-c4ccccc4C)o3)CC2)c(OC)c1 | –
Cc1cn2nnc(C(=O)NCC3CCCCC3)c2c(=O)[nH]1 | 6.3µM
CS(=O)(=O)CCNC(=O)C1CCCN(C2CCN(Cc3cccnc3)CC2)C1 (configuration not stated) | –
Cc1ccc(CNC(=O)c2cc3cn(C(C)C)cc3s2)o1 | –
O=C(N1CCN(c2ccccc2)CC1)C1(CCO)CC12CCOCC2 (configuration not stated) | –
Cc1ccc(-c2cc(C(=O)N3CCC(c4nc(CCOCC5CC5)no4)C3)[nH]n2)cc1 (configuration not stated) | –
O=C(Cn1ccn2nc(-c3ccccc3)c(CO)c2c1=O)Nc1cccc(C(F)(F)F)c1 | –
O=C(O)c1cccc(-c2cc(C(F)(F)F)ccc2Cl)c1 | –
O=C(CN1C(=O)NC(c2ccc(Cl)cc2)C2=C1COC2=O)Nc1ccc(C(F)(F)F)cc1 (configuration not stated) | –
CC(C)(C)c1ccc2c(c1)C(C[C@H]1CN(S(C)(=O)=O)CC[C@H]1CC(=O)O)=NCC2 | –
CC1CN(C(=O)N2CCC(C(=O)NCc3cccs3)CC2)c2cc(Cl)ccc2O1 (configuration not stated) | –
SMILES | Pf Dd2 inh
COc1cccc(C(=O)N2CCC3(C2)C(=O)N(CCc2ccccc2)c2ccccc23)c1 (configuration not stated) | 7.94µM
CC(C)CCNC(=O)c1cnc2c(c1)N(C(=O)Cc1ccc(C(C)C)cc1)CCC2 | –
C=CCn1cc2c3c(cccc31)[C@H](CC(C)C)N[C@H](C(=O)NCCCN1CCCC1=O)C2 | –
Cc1nc(N)nc(C)c1CC(=O)N1CCn2nc(C(O)CO)cc2C1 (configuration not stated) | –
CCC(C)NC(=O)C(NC(=O)c1cccs1)C1CCN(C(=O)c2ccccc2F)CC1 (configuration not stated) | –
CC(C)c1nccn1CCCNC(=O)c1ccc(-c2cccc(F)c2)nc1 | –
COc1ccc(-c2[nH]nc3ncc(-c4ccccc4O)nc23)c(C)c1 | –
COc1ccccc1C(=O)N1CCCCCC1CN1CCOCC1 (configuration not stated) | –
CC(C)c1ccc(CC(=O)N2CCCc3ncc(C(=O)NCc4cccc(F)c4)cc32)cc1 | –
Cc1ccccc1CNC(=O)C1CCN(C(=O)N2CC3CC(C2)[C@H]2CCCC(=O)N2C3)CC1 (some centres not stated) | –
O=c1c2sc3ccccc3c2n(Cc2cccc(C(F)(F)F)c2)c(=O)n1Cc1ccccc1 | –
Cc1ccc(C(=O)N2CCC3(CC2)CCN(Cc2cccs2)c2ccccc2O3)cc1 | –
CC1CCCCN1C(=O)CSc1nc(-c2ccccc2)no1 (configuration not stated) | 10µM
Cc1cc(C)c(NC(=O)CSc2nc(-c3ccc(F)cc3)nc3c2Cc2c(CO)cnc(C)c2O3)c(C)c1 | –
CC(=O)NC1(C)CCCN(Cc2ccc(Oc3ccccc3)cc2)C1 (configuration not stated) | –
Cn1cc(S(=O)(=O)c2ccccc2)c(=O)c2cc(F)c(N3CCOCC3)cc21 | –
CC(=O)N1CCc2c(sc3c2c(=O)n(-c2ccccc2)c(=O)n3CC(=O)Nc2cc(C)cc(C)c2)C1 | –
Cc1ccc(-c2cc3c(=O)n(CCNC(=O)Cc4c[nH]c5ccccc45)ccn3n2)c(C)c1 | 10µM
Cc1ccc(N2C(=O)CSC23C(=O)N(CC(=O)NCCc2ccccc2)c2ccccc23)cc1 (configuration not stated) | –
COc1ccc(Cn2c(=O)c3oc4ccccc4c3n(Cc3cccc(F)c3)c2=O)cc1 | –
Cc1ccc(C2CCN(C(=O)c3cnn(-c4cccc(Cl)c4)c3C3CCN(C(=O)OC(C)(C)C)CC3)C2)cc1 (configuration not stated) | 4.5µM
Cc1cccc(N2CCN(C(=O)C3CCN(C(=O)C4CC4)CC3)CC2)n1 | –
COc1ccc(OC)c2nc(-c3cccc(Cl)c3)c(CN3CC(O)C3)cc12 | –
COc1ccc(-c2nnc3ccc(N4CCc5ccccc5CC4)nn23)nc1 | –
Cc1ccc(-c2[nH]ncc2CN)cc1 | –
SMILES | Pf Dd2 inh
Cn1nc(C(=O)NCC(=O)N2CCCCCCNC(=O)CC2c2ccccc2)c2ccccc21 (configuration not stated) | 0.63µM
COc1ccc2[nH]c(C(=O)N[C@H]3COC[C@H]3Cc3cc(C)no3)c(C)c2c1 | –
CC(C)NC(=O)C1CCCN(c2ncnc3onc(-c4ccc(F)cc4)c23)C1 (configuration not stated) | –
CCC1CN(C(=O)N2CCC(C(=O)NCCC3=CCCCC3)CC2)c2cc(C)ccc2O1 (configuration not stated) | 12.6µM
CC(C)(C)C(=O)Nc1nc2c(s1)C[C@@H]1[C@](C)(CO)[C@H](O)CC[C@@]1(C)[C@@H]2CC(=O)O | –
Cc1cnc(CCNC(=O)NC(C)C)n1C1CC1 | –
COc1ccc(-c2cc3ccc(O)c(CN4CCOCC4)c3oc2=O)cc1 | 11µM
COCCn1c(CO)nnc1C1CC(NC(=O)C2(C)CCCC2)C1 (configuration not stated) | –
Cc1cc(C)c(S(=O)(=O)c2nnn3c2nc(NC2CCCC2)c2ccccc23)c(C)c1 | 11µM
CCN(CC)C(=O)c1sc2c(c1C)c(=O)n(-c1ccc(C)c(C)c1)c(=O)n2Cc1cccc(Cl)c1 | –
COc1ccccc1-c1nc2cnccn2c1NCCC(=O)Nc1ccc2c(c1)OCO2 | –
O=C(CSc1nc2c([nH]c3ccccc32)c(=O)n1-c1ccc(F)cc1)Nc1ccc2c(c1)OCO2 | 11µM
CC(=O)NC1(C)CCN(Cc2cnc(-c3cccc(F)c3)s2)CC1 | –
CCN(C(=O)Cn1c(=O)n(Cc2ccc3c(c2)OCO3)c(=O)c2ccc(C(=O)NC3CCCCC3)cc21)c1cccc(C)c1 | 1.26µM
CSc1ccc(Cn2nnc(C(=O)Nc3ccc(C)cc3Cl)c2N)cc1 | –
Cc1nnc(-c2cc(-c3cccc(F)c3)ccn2)n1CCc1ccccc1 | –
CCCS(=O)(=O)N1CCC(Cc2nncn2-c2ccccc2)CC1 | –
